# Data published in PubChem BioAssay (NCATS).
# Results filed as inconclusive are left out. A number with no mark means an inactive call. The source made the active and inactive calls. Calls come from the whole dose curve; as a rule, active = well fitted curve in the direction sought with a large enough effect; inconclusive = small, poorly fitted or top-dose-only effect, or another doubt; inactive = no such curve, though single readings can be large; an effect the other way counts as inactive or inconclusive.
# Test: qHTS of pediatric cancer cell lines to identify multiple opportunities for drug repurposing: Confirmatory screen for Rh18 cells (AID 1347125); note: nearly all actives have a fitted effect of over 55% in size; for activity change, negative = cytotoxic: % is set by controls: 0 for no effect and ±100 for the full control effect
# Details: Rh18 rhabdomyosarcoma cells, viability; series mostly up to 45.9 µM; activity change, negative = cytotoxic: at the top concentration
# How it was run: (§1)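 Cells (500-1,000/well) in growth media were settled 5 h at 37 degrees C, then given compounds for 48 h. Viability was read as CellTiter-Glo luminescence. Primary runs used MIPE at 11 points (0.78 nM-46 µM) and NPC at 8 points (0.59 nM-46 µM); follow-ups used 11 points.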
# Potency is the fitted concentration of half-maximal effect.
Compound,"activity change, negative = cytotoxic",Potency
Nc1nc(N)c2nc(-c3ccccc3)c(N)nc2n1,3.06%,
C[C@]12CC[C@@H]3c4ccc(O)cc4C[C@@H](CCCCCCCCCS(=O)CCCC(F)(F)C(F)(F)F)[C@H]3[C@@H]1CC[C@@H]2O (stereo not given in full),-19.4%,
C[n+]1cc2c3c(ccc2c2ccc4cc5c(cc4c21)OCO5)OCO3,,1.62 µM (active)
C[C@]12C=CC(=O)C=C1CC[C@H]1[C@@H]3C[C@@H](O)[C@](O)(C(=O)CO)[C@@]3(C)C[C@H](O)[C@@]12F,,9.27 µM (active)
NCCCNCCSP(=O)(O)O,1.32% [at 9.58 µM],
CN/C(=C\[N+](=O)[O-])NCCSCc1ccc(CN(C)C)o1,1.77%,
CN1C[C@H](C(=O)N[C@]2(C)O[C@@]3(O)[C@@H]4CCCN4C(=O)[C@H](Cc4ccccc4)N3C2=O)C[C@@H]2c3cccc4[nH]cc(c34)C[C@H]21,2.52%,

# Test: qHTS of pediatric cancer cell lines to identify multiple opportunities for drug repurposing: Confirmatory screen for Rh30 cells (AID 1347126); note: nearly all actives have a fitted effect of over 55% in size; for activity change, negative = cytotoxic: % is set by controls: 0 for no effect and ±100 for the full control effect
# Details: Rh30 rhabdomyosarcoma cell viability; series mostly up to 45.9 µM; activity change, negative = cytotoxic: at the top concentration
# How it was run: as §1
Compound,"activity change, negative = cytotoxic",Potency
Nc1nc(N)c2nc(-c3ccccc3)c(N)nc2n1,-26.3%,
C[C@]12CC[C@@H]3c4ccc(O)cc4C[C@@H](CCCCCCCCCS(=O)CCCC(F)(F)C(F)(F)F)[C@H]3[C@@H]1CC[C@@H]2O (stereo not given in full),-18.7%,
C[C@]12C=CC(=O)C=C1CC[C@H]1[C@@H]3C[C@@H](O)[C@](O)(C(=O)CO)[C@@]3(C)C[C@H](O)[C@@]12F,,7.37 µM (active)
NCCCNCCSP(=O)(O)O,-18.1% [at 9.47 µM],
CN/C(=C\[N+](=O)[O-])NCCSCc1ccc(CN(C)C)o1,,0.185 µM (active)
CN1C[C@H](C(=O)N[C@]2(C)O[C@@]3(O)[C@@H]4CCCN4C(=O)[C@H](Cc4ccccc4)N3C2=O)C[C@@H]2c3cccc4[nH]cc(c34)C[C@H]21,-5.48%,

# Test: qHTS of pediatric cancer cell lines to identify multiple opportunities for drug repurposing: Confirmatory screen for Saos-2 cells (AID 1347127); note: nearly all actives have a fitted effect of over 60% in size;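 for activity change, negative = cytotoxic: plate controls were DMSO for no effect and bortezomib for full effect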
# Details: Saos-2 osteosarcoma cell viability; series mostly up to 45.9 µM; activity change, negative = cytotoxic: at the top concentration
# How it was run: as §1
Compound,"activity change, negative = cytotoxic",Potency,outcome
Nc1nc(N)c2nc(-c3ccccc3)c(N)nc2n1,-11.4%,,
C[C@]12CC[C@@H]3c4ccc(O)cc4C[C@@H](CCCCCCCCCS(=O)CCCC(F)(F)C(F)(F)F)[C@H]3[C@@H]1CC[C@@H]2O (stereo not given in full),-19.7%,,
C[n+]1cc2c3c(ccc2c2ccc4cc5c(cc4c21)OCO5)OCO3,,1.29 µM (active),
C[C@]12C=CC(=O)C=C1CC[C@H]1[C@@H]3C[C@@H](O)[C@](O)(C(=O)CO)[C@@]3(C)C[C@H](O)[C@@]12F,,9.27 µM (active),
NCCCNCCSP(=O)(O)O,-1.29% [at 9.58 µM],,
CN/C(=C\[N+](=O)[O-])NCCSCc1ccc(CN(C)C)o1,,,inactive
CN1C[C@H](C(=O)N[C@]2(C)O[C@@]3(O)[C@@H]4CCCN4C(=O)[C@H](Cc4ccccc4)N3C2=O)C[C@@H]2c3cccc4[nH]cc(c34)C[C@H]21,9.38%,,
